The text below walks through data of PubChem BioAssay (EPA / NIEHS).

Inconclusive results are not listed. A structure can be active in one record and inactive in another. The source made the active and inactive calls. The calls were made as follows: active = hit-call score of the fitted dose curve at least 0.9, where 1 is the maximum; inconclusive = response in the unintended direction; inactive = score below 0.9.

The target of the test is Luciferin 4-monooxygenase (Photinus pyralis) (UniProt P08659). Nature of the test: CCTE_Simmons_QuantiLum_inhib_2: CCTE's Firefly Luciferase Inhibition Assay, Simmons Lab (AID 2283767).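 As to AC50: potency for inhibitors that lower luciferase luminescence relative to DMSO.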 The protocol: CCTE_Simmons_QuantiLum_inhib_2 is a biochemical, single-readout assay that uses purified luciferase enzyme in a cell-free assay.Measurements were taken 0.5 hour after chemical dosing in a 384-well plate.CCTE_Simmons_QuantiLum_inhib_2 is the assay component measured from the CCTE_Simmons_QuantiLum_inhib_2 assay. It is designed to make measurements of enzyme activity, a form of enzyme reporter, as detected with bioluminescence signals by Luciferase-coupled Quantilum levels technology. This is a secondary assay to CCTE_Simmons_AUR_TPO to evaluate nonspecific enzyme inhibition.Data from the assay component CCTE_Simmons_QuantiLum_inhib_2 was analyzed at the endpoint, CCTE_Simmons_QuantiLum_inhib_2, in the positive analysis fitting direction relative to DMSO as the negative control and baseline of activity. Using a type of enzyme reporter, measures of enzyme activity for loss-of-signal activity can be used to understand inhibition of firefly luciferase. This is an assay endpoint to indicate nonspecific protein inhibition for comparison to aeid 1508 for thyroperoxidase inhibition. To generalize the intended target to other relatable targets, this assay endpoint is annotated to the oxidoreductase intended target family, where the subfamily is monooxygenase.
Chain of Luciferin 4-monooxygenase (Photinus pyralis) (P08659 whole entry, looked up): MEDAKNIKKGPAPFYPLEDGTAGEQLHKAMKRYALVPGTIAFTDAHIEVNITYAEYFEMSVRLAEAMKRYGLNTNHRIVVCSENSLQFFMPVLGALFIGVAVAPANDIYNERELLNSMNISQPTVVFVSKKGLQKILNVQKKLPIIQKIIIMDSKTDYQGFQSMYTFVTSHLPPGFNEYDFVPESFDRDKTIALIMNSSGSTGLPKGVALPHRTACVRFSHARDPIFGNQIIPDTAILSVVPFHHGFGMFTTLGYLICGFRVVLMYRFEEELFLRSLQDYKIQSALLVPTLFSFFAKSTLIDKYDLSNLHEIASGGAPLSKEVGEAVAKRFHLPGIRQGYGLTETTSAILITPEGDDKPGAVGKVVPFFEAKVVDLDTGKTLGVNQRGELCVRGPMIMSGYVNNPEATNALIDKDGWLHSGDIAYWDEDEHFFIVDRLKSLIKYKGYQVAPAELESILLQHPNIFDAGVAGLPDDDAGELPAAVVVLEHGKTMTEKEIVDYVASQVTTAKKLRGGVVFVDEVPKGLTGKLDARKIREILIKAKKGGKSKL
Quanti-Lum recombinant luciferase (Promega; Madison, Wisconsin) was diluted to 76.9 ng/ml with 200mM potassium phosphate buffer supplemented with 1 mg/ml bovine serum albumin and 65ul (5ng recombinant luciferase) per well was dispensed into opaque, white 384-well plates (Greiner, BioExpress) using an automated liquid handler (BioTek MicroFlo) with a plastic 5 ul tubing cassette. Test compounds were administered using the HDRT as described earlier to achieve a 0.5% final DMSO concentration. Microplates were incubated at 37C in the dark for 30min to mimic the AUR-TPO assay conditions. Luciferase detection reagent (25 ul per well; 9.2 mM dithiothreitol, 75uM Coenzyme A, 147uM dATP, 150uM D-luciferin, 8.9 mM Tricine, 297uM (MgCO3)4.Mg(OH)2.5H20, 742uM MgSO4, 27.8uM EDTA, pH 7.8, final assay concentrations) was then added using a BMG Clariostar plate reader equipped with syringe injectors (BMG LabTech; GmbH). Plates were read using a kinetic luminescence protocol (top read) whereby each well was individually injected with luciferase detection reagent immediately prior to measurement. Three biological replicates of technical singles were run for every chemical concentration tested. A titrated range of LUCINH2 served as a positive control on each plate of the luciferase inhibition screening assay. Test chemicals were administered as a titrated series of 8 concentrations from 5 nM up to 87.5 uM [final] for 30 minutes prior to single endpoint detection. Dimethylsulfoxide [DMSO] was used as the vehicle control. Luciferase Inhibitor I [2-(5-(2-Methoxyphenyl)-1,2,4-oxadiazol-3-yl)pyridine] was used as the positive control and was administered as a titrated series of 8 concentrations from 1 nM up to 100 uM [final].
With `O=P(OC(CCl)CCl)(OC(CCl)CCl)OC(CCl)CCl`, the result was inactive. With `Cc1ccc(N)cc1O`, the AC50 is 17.4 µM (active). `O=c1n(CC2CO2)c(=O)n(CC2CO2)c(=O)n1CC1CO1` (stereo unspecified): the result was inactive. The same measure, in the same setting: the same measure for `CCn1nc(Cc2ccccc2)cc1C1CCN(C[C@H]2C[C@H](N(C)[C@@H](C(=O)O)C(C)C)C[C@@H]2c2cccc(F)c2)CC1`: “inactive”; for `CCC(C)(C)C(=O)O[C@H]1C[C@@H](C)C=C2C=C[C@H](C)[C@H](CC[C@@H]3C[C@@H](O)CC(=O)O3)[C@H]21`: “inactive”. Same read-out and setting: the same measure for `CCNc1ccccc1`: “inactive”; for `CC(C)=CCC/C(C)=C\CO`: “inactive”; for `CCOC(=O)c1ccc(C2CCC(NC[C@H](O)COc3ccc(O)c(NS(C)(=O)=O)c3)CC2)cc1` (stereo partly specified): “inactive”.

Regarding `Cc1[nH]cnc1C[C@H]1CCc2c(C)c3ccccc3n2C1=O`, the result was inactive. For `CN(C)c1ccc(N=NS(=O)(=O)O)cc1`, the compound was called inactive. Still for that read-out and setting: the same measure for `Oc1ccc2c(c1)-c1ccccc1C2`: “inactive”. Same read-out and setting: for `CN(C)c1ccc(Cc2ccc(N(C)C)cc2)cc1` the value was “inactive”.

As to `CC(C)(O)c1coc(S(=O)(=O)NC(=O)Nc2c3c(cc4c2CCC4)CCC3)c1`, the call was inactive. The same measure, in the same setting: the same measure for `CCCCCCc1ccc(O)cc1O`: “inactive”; for `CCOc1cccc(-n2cc(C(=O)N3CCN(c4cc(C(=O)O)c5ccccc5c4)CC3)nc2-c2ccc(C)cc2)c1`: “inactive”. The same measure, in the same setting: the same measure for `O=C(O)CCN(C1(C(=O)NO)CCCC1)S(=O)(=O)c1ccc(Oc2ccc(F)cc2)cc1`: “inactive”. Take `Nc1ccc(Nc2ccccc2)cc1`: the result was inactive. Still for that read-out and setting: for `CC/C(=C\C(=N/O)C(N)=O)C(C)[N+](=O)[O-]` (stereo unspecified) the value was “inactive”.

For `On1ccccc1=S`, the AC50 was 9 µM (active).

Take `CC(C)=CCCC(C)=CC=O`: the outcome was inactive.

On to `O=C(CCCCCCCCc1cccnc1)N1CCC(C=C(c2ccccc2)c2ccccc2)CC1`, for which the outcome was inactive. As for `O=C(OC[C@H]1O[C@@H](OC(=O)c2cc(O)c(O)c(OC(=O)c3cc(O)c(O)c(O)c3)c2)[C@H](OC(=O)c2cc(O)c(O)c(OC(=O)c3cc(O)c(O)c(O)c3)c2)[C@@H](OC(=O)c2cc(O)c(O)c(OC(=O)c3cc(O)c(O)c(O)c3)c2)[C@@H]1OC(=O)c1cc(O)c(O)c(OC(=O)c2cc(O)c(O)c(O)c2)c1)c1cc(O)c(O)c(OC(=O)c2cc(O)c(O)c(O)c2)c1`, the AC50 is 21.6 µM (active). As to `Nc1nc2ncc(CNc3ccc(C(=O)N[C@@H](CCC(=O)O)C(=O)O)cc3)nc2c(=O)[nH]1`, the compound was classed as inactive.

`NC(=O)NO`: the compound was classed as inactive. The same measure, in the same setting: for `O=C(O)c1cccc(N(Cc2cccnc2)c2ccc(OC(F)F)c(OC(F)F)c2)c1` the value was “inactive”. Turning to `C[C@](N)(Cc1ccc(O)c(O)c1)C(=O)O`, the AC50 was 53.8 µM (active). With `CC(C)=CCCC(C)CCO` (stereo unspecified), the result was inactive. Turning to `CC[C@H](C)C(=O)O[C@H]1C[C@@H](C)C=C2C=C[C@H](C)[C@H](CC[C@@H]3C[C@@H](O)CC(=O)O3)[C@H]21`, the AC50 was 77.6 µM (active) and the call was inactive.

Consider `CCCN(C1CCN(C(=O)C2CCNCC2)CC1)[C@@H]1CCc2ccc(OC)cc2C1`, for which the compound was called inactive. Same read-out and setting: the same measure for `Cn1cnc([N+](=O)[O-])c1Sc1ncnc2nc[nH]c12`: “inactive”.

A word on the AC50: it is the concentration giving half of the maximal activity seen.
